# Data as given in PubChem BioAssay (NCI).
# Compounds without any hit were thinned out: in the full panel of roughly 83,000, 20% have a hit.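 Note: values are percent growth. 100 is the growth of untreated cells, values between 100 and 0 indicate rising inhibition; between -100 and 0 indicates cell death.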 Values without a mark were called inactive. Calls of active or inactive are those of the source. Rule for the calls: active = growth percent below 10; inactive = the rest.
# System: OVCAR-3 ovarian
# Assay: NCI-60 one-dose screen, 48 h (100 = growth as untreated, 0 = no growth, -100 = all killed)
# Settings: 10 µM unless noted
row,SMILES,growth
1,CCOC(=O)C1=C(C)NC(C)=C(C(=O)OCC)C1(C)C,112%
2,Cc1[nH]c2ccc(F)cc2c1CCNC(=O)C1CCN(C(=O)c2ccccc2)C1 (stereo not drawn),101% [25 µM]
3,COc1ccc(C(=O)N2NC(=O)/C(=C/c3ccc(Br)cc3)N=C2c2ccccc2)cc1,119%
4,Cc1ccc(-c2cc3nc(-c4ccccc4)nc(C(Cl)Cl)n3n2)cc1,-94.5% (active)
5,O=C(Nc1cccc(-n2cc(-c3ccncc3)c(-c3ccc(Cl)c(O)c3)n2)c1)Nc1cccc(C(F)(F)F)c1,0.81% (active)
6,COC(OC)c1ccccc1,106%
7,COc1ccc(NC(=O)c2c(Nc3ccc(OC)cc3OC)n[nH]c2N)c(OC)c1,106%
8,CC(C)(C)n1cc(-c2ccnc(NCCCNS(=O)(=O)c3ccc(F)cc3)c2)c(-c2cccc(O)c2)n1,56.1%
9,O=C(C1=Cc2cc3ccccc3n2Cc2cnnn21)c1ccccc1,26.9%
10,N=C(N)c1ccc(-c2ccc(-c3cncc4ccccc34)s2)cc1F,-91.6% (active)
11,c1cc(C2=N[C@@H]3c4ccccc4C[C@@H]3O2)nc(C2=N[C@@H]3c4ccccc4C[C@@H]3O2)c1,109%
12,CN(C)c1oc(C2OC2c2ccccc2)nc1C#N (stereo not drawn),105%
13,COc1cccc(-c2cc3c(O)cc(C#N)cc3[nH]2)c1,114%
14,c1ccc(-c2nc(N3CCNCC3)c3nc(-c4ccccc4)oc3n2)cc1,-90.6% (active)
15,CN(C[C@H]1Cc2c(cccc2N2CCN(Cc3ccccn3)CC2)CN1)[C@H]1CCCc2cccnc21,64.9%
16,COc1ccc(-n2c(=O)sc3c(Cl)nc(C)nc32)c(OC)c1,68.8%
17,O=C(Nc1ccc(Cl)c(Cl)c1)NS(=O)(=O)c1cnccc1Oc1ccc(F)cc1,8.22% (active)
18,S=C(S)NCCc1c[nH]c2ccccc12,101%
19,COc1ccc(Nc2[nH]n3c(=O)cc(-c4ccccc4)nc3c2C(=O)Nc2ccc(C)cc2)c(OC)c1,98.7%
20,COc1ccc(-n2c(=S)sc3c(Cl)nc(C)nc32)c(OC)c1,-20.7% (active)

row,SMILES,growth
1,COc1ccc(-c2ccc(C)n2-c2ccc(-c3nc4ccccc4s3)cc2)cc1,107%
2,COc1cc(/C(C#N)=C/c2ccc3c(c2OC)OCO3)cc2c1OCO2,-36% (active)
3,Cc1ccc2ccccc2c1C[n+]1ccccc1,102%
4,COc1ccc(-c2ccc(-c3ccc(-c4ccc(C(=N)N)cc4)s3)s2)cc1OC,-64.9% (active)
5,O=C(CSc1nc2ccccc2[nH]1)Nc1ccc(-c2nc3ccccc3s2)c(Cl)c1,-17.2% (active)
6,O=c1ccn(-c2ncnc3nc[nH]c23)cc1,88.3%
7,CN(C[C@H]1Cc2c(cccc2N2CCN(c3ncccn3)CC2)CN1)[C@H]1CCCc2cccnc21,34%
8,COc1ccc(Nc2nn3c(-c4ccccc4)cc(-c4ccccc4)nc3c2C(N)=O)c(OC)c1,46.2%
9,COc1cc(-c2nn(-c3cccc(NC(=O)Nc4cccc(C(F)(F)F)c4)c3)cc2-c2ccncc2)ccc1Cl,-42% (active)
10,COc1ccc(C2C=C(c3ccc(Cl)cc3)N=C3SC=C(C)N32)c(Br)c1 (stereo not drawn),10.8%
11,O=C1C2(c3ccccc3)C(c3ccccc3)=C(c3ccccc3)C1(c1ccccc1)C1CC=CC12 (stereo not drawn),89.5%
12,CC(=O)Oc1csc(N(C(C)=O)c2cccc(C(F)(F)F)c2)n1,103%
13,COc1ccc(C2C=C(c3ccc(OC)c(OC)c3)N=C3SC=C(C)N32)c(Br)c1 (stereo not drawn),112%
14,CCC(=O)OC1=CN2C(=NC(c3ccc(N)cc3)=CC2c2cc(OC)c(OC)c(OC)c2)S1 (stereo not drawn),24.1%
15,C=C1CCC2C(C)(CO)C(O)CCC2(C)C1C/C=C1/C(=O)OCC1Oc1ccccc1C (stereo not drawn),34.3%
16,CCCCCCCC/C=C/CCCCCCCC1=NC(C)(C)CN1C(C)(C)CO,55.4%
17,CN(C)c1cccc2c(S(=O)(=O)/N=C(\N)Nc3nc4ccccc4s3)cccc12,8.44% (active)
18,N/C(=N\S(=O)(=O)c1ccccc1)Nc1nc2ccccc2s1,107%
19,COc1ccc(Nc2[nH]n3c(=O)cc(C)nc3c2C(N)=O)c(OC)c1,106%

# System: HS 578T breast
# Assay: as above
# Settings: 10 µM unless noted
row,SMILES,growth
1,CCOC(=O)C1=C(C)NC(C)=C(C(=O)OCC)C1(C)C,107%
2,Cc1[nH]c2ccc(F)cc2c1CCNC(=O)C1CCN(C(=O)c2ccccc2)C1 (stereo not drawn),90.9% [25 µM]
3,COc1ccc(C(=O)N2NC(=O)/C(=C/c3ccc(Br)cc3)N=C2c2ccccc2)cc1,94.9%
4,Cc1ccc(-c2cc3nc(-c4ccccc4)nc(C(Cl)Cl)n3n2)cc1,-42.1% (active)
5,O=C(Nc1cccc(-n2cc(-c3ccncc3)c(-c3ccc(Cl)c(O)c3)n2)c1)Nc1cccc(C(F)(F)F)c1,29.4%
6,COC(OC)c1ccccc1,99.2%
7,COc1ccc(NC(=O)c2c(Nc3ccc(OC)cc3OC)n[nH]c2N)c(OC)c1,96%
8,CC(C)(C)n1cc(-c2ccnc(NCCCNS(=O)(=O)c3ccc(F)cc3)c2)c(-c2cccc(O)c2)n1,52.4%
9,O=C(C1=Cc2cc3ccccc3n2Cc2cnnn21)c1ccccc1,69%
10,N=C(N)c1ccc(-c2ccc(-c3cncc4ccccc34)s2)cc1F,88.9%
11,c1cc(C2=N[C@@H]3c4ccccc4C[C@@H]3O2)nc(C2=N[C@@H]3c4ccccc4C[C@@H]3O2)c1,98.2%
12,CN(C)c1oc(C2OC2c2ccccc2)nc1C#N (stereo not drawn),90.1%
13,COc1cccc(-c2cc3c(O)cc(C#N)cc3[nH]2)c1,43.6%
14,c1ccc(-c2nc(N3CCNCC3)c3nc(-c4ccccc4)oc3n2)cc1,88.9%
15,CN(C[C@H]1Cc2c(cccc2N2CCN(Cc3ccccn3)CC2)CN1)[C@H]1CCCc2cccnc21,92.2%
16,COc1ccc(-n2c(=O)sc3c(Cl)nc(C)nc32)c(OC)c1,93.9%
17,O=C(Nc1ccc(Cl)c(Cl)c1)NS(=O)(=O)c1cnccc1Oc1ccc(F)cc1,86%
18,S=C(S)NCCc1c[nH]c2ccccc12,99.5%
19,COc1ccc(Nc2[nH]n3c(=O)cc(-c4ccccc4)nc3c2C(=O)Nc2ccc(C)cc2)c(OC)c1,78.1%
20,COc1ccc(-n2c(=S)sc3c(Cl)nc(C)nc32)c(OC)c1,72.6%

row,SMILES,growth
1,COc1ccc(-c2ccc(C)n2-c2ccc(-c3nc4ccccc4s3)cc2)cc1,97.5%
2,COc1cc(/C(C#N)=C/c2ccc3c(c2OC)OCO3)cc2c1OCO2,0.131% (active)
3,Cc1ccc2ccccc2c1C[n+]1ccccc1,95.1%
4,COc1ccc(-c2ccc(-c3ccc(-c4ccc(C(=N)N)cc4)s3)s2)cc1OC,89.6%
5,O=C(CSc1nc2ccccc2[nH]1)Nc1ccc(-c2nc3ccccc3s2)c(Cl)c1,65.2%
6,O=c1ccn(-c2ncnc3nc[nH]c23)cc1,81.7%
7,CN(C[C@H]1Cc2c(cccc2N2CCN(c3ncccn3)CC2)CN1)[C@H]1CCCc2cccnc21,73.1%
8,COc1ccc(Nc2nn3c(-c4ccccc4)cc(-c4ccccc4)nc3c2C(N)=O)c(OC)c1,56.8%
9,COc1cc(-c2nn(-c3cccc(NC(=O)Nc4cccc(C(F)(F)F)c4)c3)cc2-c2ccncc2)ccc1Cl,-13.7% (active)
10,COc1ccc(C2C=C(c3ccc(Cl)cc3)N=C3SC=C(C)N32)c(Br)c1 (stereo not drawn),56.3%
11,O=C1C2(c3ccccc3)C(c3ccccc3)=C(c3ccccc3)C1(c1ccccc1)C1CC=CC12 (stereo not drawn),106%
12,CC(=O)Oc1csc(N(C(C)=O)c2cccc(C(F)(F)F)c2)n1,93%
13,COc1ccc(C2C=C(c3ccc(OC)c(OC)c3)N=C3SC=C(C)N32)c(Br)c1 (stereo not drawn),116%
14,CCC(=O)OC1=CN2C(=NC(c3ccc(N)cc3)=CC2c2cc(OC)c(OC)c(OC)c2)S1 (stereo not drawn),49%
15,C=C1CCC2C(C)(CO)C(O)CCC2(C)C1C/C=C1/C(=O)OCC1Oc1ccccc1C (stereo not drawn),105%
16,CCCCCCCC/C=C/CCCCCCCC1=NC(C)(C)CN1C(C)(C)CO,65.9%
17,CN(C)c1cccc2c(S(=O)(=O)/N=C(\N)Nc3nc4ccccc4s3)cccc12,68%
18,N/C(=N\S(=O)(=O)c1ccccc1)Nc1nc2ccccc2s1,98.2%
19,COc1ccc(Nc2[nH]n3c(=O)cc(C)nc3c2C(N)=O)c(OC)c1,99.2%
